“And” between values parts separate entries of the source, which are not always exact repeats. Equal values may be shown once.
Legend:
Test in all cases: growth inhibition (% activity, log2 RLU normalised to DMSO / staurosporine); higher = more growth inhibition
Conditions in all cases: 33 µM
[1] = test system: DIPGX29 (H3.3 K27M diffuse intrinsic pontine glioma line)
Summary of the method: (§1)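 The growth-inhibition value is the median over replicates. pHGG cell lines and H9-derived neural stem cells on Geltrex-coated 384-well plates received approved drugs by pin tool at a single final concentration of about 33 μM, in triplicate, for 7 days at 37 °C, 5% CO2. CellTiter-Glo luminescence was log2-transformed and normalised per plate to % activity between solvent and positive control wells.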

[2] = test system: DIPGX37 (H3.3 K27M diffuse intrinsic pontine glioma line)
Summary of the method: as §1

[3] = test system: DIPGX7 (H3.3 K27M diffuse intrinsic pontine glioma line)
Summary of the method: as §1

[4] = test system: DIPGX9 (diffuse intrinsic pontine glioma line)
Summary of the method: as §1

[5] = test system: HGGX39 (paediatric high-grade glioma line)
Summary of the method: as §1

[6] = test system: HGGX6 (H3.3 G34R paediatric high-grade glioma line)
Summary of the method: as §1

[7] = test system: HNSC
Summary of the method: as §1

[8] = test system: SUDIPGIV (diffuse intrinsic pontine glioma line)
Summary of the method: as §1

[9] = test system: SUDIPGVI (diffuse intrinsic pontine glioma line)
Summary of the method: as §1

[10] = test system: SUDIPGXIII (diffuse intrinsic pontine glioma line)
Summary of the method: as §1

Compound	growth inhibition [1]	growth inhibition [2]	growth inhibition [3]	growth inhibition [4]	growth inhibition [5]	growth inhibition [6]	growth inhibition [7]	growth inhibition [8]	growth inhibition [9]	growth inhibition [10]
CN(C/C=C/C#CC(C)(C)C)Cc1cccc2ccccc12	-0.633% and -1.72%	-0.939% and -0.818%	-1.38% and -1.19%	0.275% and -0.829%	1.78% and -1.01%	0.104% and -1.17%	-0.321% and -4.36%	-0.307% and 0.598%	1.93% and -1.67%	-1.07% and -1.51%
NC(=O)NO	-5.64%	-0.579%	-2.73%	-1.74%	-1.77%	-4.15%	2.98%	-2.11%	-4.44%	1.21%
Cc1cc2c(s1)Nc1ccccc1N=C2N1CCN(C)CC1	1.66%	3.63%	1.48%	2.04%	4.5%	0.504%	3.31%	3.12%	3.75%	-0.29%
CS(=O)(=O)CCNCc1ccc(-c2ccc3ncnc(Nc4ccc(OCc5cccc(F)c5)c(Cl)c4)c3c2)o1	6.23% and 13.7%	3.79% and 6.67%	8.64% and 16.6%	4.74% and 6.77%	7.08% and 12.7%	3.29% and 14.5%	–	3.14% and -0.238%	-6.01% and 3.84%	0.448% and 1.79%
Cc1ccc(S(=O)(=O)NC(=O)NN2CC3CCCC3C2)cc1 (configuration not stated)	1.02%	1.27%	1.73%	0.944%	1.58%	-0.55%	35.3%	1.96%	-4.19%	0.367%
C[C@]12C=CC(=O)C=C1CC[C@@H]1[C@@H]2[C@@H](O)C[C@@]2(C)[C@H]1CC[C@]2(O)C(=O)CO	0.548%	0.082%	-0.697%	2.79%	1.22%	-0.621%	1.3%	-0.906%	1.51%	0.983%
CC1=NN(c2ccccc2)C(=O)C1	-3.36%	-1.06%	-0.361%	-0.407%	-0.249%	-3.17%	-4.84%	1.69%	-1.55%	-0.303%
CN1c2cc(O)c(N=NC(N)=O)cc2CC1S(=O)(=O)O (configuration not stated)	-0.566%	-0.439%	-0.368%	-0.808%	-0.659%	0.668%	-5.18%	-0.34%	0.422%	-12.4%
CC1(C(=O)O)CCC2(C)CCC3(C)C(=CC(=O)C4C5(C)CCC(OC6OC(C(=O)O)C(O)C(O)C6OC6OC(C(=O)O)C(O)C(O)C6O)C(C)(C)C5CCC43C)C2C1 (configuration not stated)	-2.43%	0.376%	-1.5%	-0.788%	-1.63%	-0.137%	-2.93%	-1.58%	-3.15%	0.0626%
Nc1[nH]cnc2ncnc1-2	-2.79% and 0.888% and 0.703%	-2.72% and -1.28% and 1.74%	-0.783% and 2.97% and -0.884%	-3.07% and 2.41% and -1.07%	-1.64% and 3.54% and 2.19%	-4.48% and -0.101% and -1.37%	–	-2.98% and 0.339% and 0.701%	-1.95% and 3.66% and 1.39%	-0.991% and 0.292% and 0.516%
CCN(CC)CC#CCOC(=O)C(O)(c1ccccc1)C1CCCCC1 (configuration not stated)	7.11% and -0.14%	-0.636% and -1.02%	8.09% and 5.01%	1.99% and -2.12%	4.03% and -0.183%	1.74% and -0.191%	–	3.76% and -2.81%	-0.8% and -5.89%	1.45% and 2.55%
